Data from PubChem BioAssay.
Values joined by “and” are separate entries in the source; they are usually repeats but may differ in a detail not shown here. Identical values can stand only once. Inconclusive results are not listed. Active and inactive are the calls of the source.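 How the source made its calls, unless noted: active means normalized viability below 100% at a tested concentration; inactive means the rest.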

Columns and labels:
[1] = growth inhibition of DIPG glioma cells, dose response, cell-based, SU-DIPG-XVII, MIPE5.0, CellTiter-Glo, qHTS (AID 1347060; cut-off not given, nearly all actives have AC50 up to about 26 µM;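 on AC50: cells exposed to compound for 48 hours before viability readout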); settings: SU-DIPG-XVII viability, CellTiter-Glo ATP luminescence
[2] = growth inhibition of DIPG glioma cells, dose response, cell-based, JHH-DIPG-1, MIPE4.0, CellTiter-Glo, qHTS (AID 1347062; cut-off not given, nearly all actives have AC50 up to about 27 µM;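 on AC50: cells exposed to compound for two days before readout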); settings: JHH-DIPG-1 viability, CellTiter-Glo ATP luminescence
[3] = growth inhibition of DIPG glioma cells, dose response, cell-based, SU-DIPG-XIII, MIPE5.0, CellTiter-Glo, qHTS (AID 1347064; cut-off not given, nearly all actives have AC50 up to about 23 µM;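 on AC50: cells exposed to compound for 48 hours before the viability read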); settings: SU-DIPG-XIII viability, CellTiter-Glo ATP luminescence
[4] = viability loss in pontine glioma line – cell-based, SU-DIPG-XXV, MIPE5.0, CellTiter-Glo, qHTS, dose response (AID 1347065; cut-off not given, nearly all actives have AC50 up to about 26 µM;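 further: cells exposed to compound for 48 hours before ATP readout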); settings: CellTiter-Glo ATP luminescence
[5] = SU-DIPG-VI glioma cell viability, MIPE4.0 library, CellTiter-Glo luminescence, qHTS (AID 1347066; cut-off not given, nearly all actives have AC50 up to about 30 µM;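 further: cells exposed to compound for 48 hours before readout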); settings: CellTiter-Glo ATP luminescence
[6] = JHH-DIPG-1 glioma cell viability, MIPE5.0 library, CellTiter-Glo luminescence, qHTS (AID 1347067; cut-off not given, nearly all actives have AC50 up to about 26 µM;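 further: cells exposed to compound for 48 hours before readout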); settings: JHH-DIPG-1 glioma viability, CellTiter-Glo ATP luminescence
[7] = SU-DIPG-XXV glioma cell viability, MIPE5.0 library, qHTS (AID 1347068; cut-off not given, nearly all actives have IC50 up to about 30 µM;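 on IC50: cells exposed to compound for 48 hours before viability readout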)
[8] = sensitizers of A549 cells to miR-34 induction, primary screen, imaging, A549 dox-inducible miR-34, nuclei and caspase counts (AID 1347080;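 active means compounds whose cell count with miR-34 switched on is under 0.7 times the count with it off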); settings: A549 miR-34 inducible, Hoechst nuclei count, 48 h
[9] = modifiers of HSF1 nuclear foci, imaging, Selleck Cancer Library (AID 1347162; in the data active means plate-normalised HSF1 focus index below about 0.46); settings: human cells, at 10 µM; SSMD: measured here: HSF1 foci SSMD mean; cell count: measured here: cell number; plate-normalised HSF1 focus index: stronger effect = lower value
[10] = survival rescue of mitochondrial mutant cells in low glucose, primary screen, MELAS cybrids, Rieske KO mouse fibroblasts, CellTiter-Glo (AID 1508586;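 active means mean z-score across replicates of 1.96 or higher in either the MELAS or the Rieske mutant cell line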;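 further: z relative to plate mean and SD of compound and empty wells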)
[11] = ovarian cancer cell viability with rucaparib, profiling panel, oncology-focused library, rucaparib conditional (AID 1508598); settings: patient-derived ovarian cancer cells, CellTiter-Glo viability, 144 h, stronger effect = lower value
[12] = stronger effect = lower value, cell number ratio, induced over uninduced
[13] = measured here: relative caspase fold change +Dox/-Dox
[14] = measured here: total cells with miR-34 induction, stronger effect = lower value
[15] = measured here: total cells without miR-34 induction
[16] = MELAS cybrid survival, CellTiter-Glo 48 h, stronger effect = higher value
[17] = Rieske KO mouse fibroblast survival, CellTiter-Glo 72 h
[18] = at 0.000305 µM, OCI-C5x cells, with rucaparib 10 µM, 100% = cells with rucaparib alone
[19] = at 0.000305 µM, OCI-C5x cells, without rucaparib
[20] = at 0.000305 µM, OCI-P5x cells, with rucaparib 20 µM, 100% = cells with rucaparib alone
[21] = at 0.000305 µM, OCI-P5x cells, without rucaparib
[22] = at 0.00122 µM, OCI-C5x cells, with rucaparib 10 µM, 100% = cells with rucaparib alone
[23] = at 0.00122 µM, OCI-C5x cells, without rucaparib
[24] = at 0.00122 µM, OCI-P5x cells, with rucaparib 20 µM, 100% = cells with rucaparib alone
[25] = at 0.00122 µM, OCI-P5x cells, without rucaparib
[26] = at 0.00488 µM, OCI-C5x cells, with rucaparib 10 µM, 100% = cells with rucaparib alone
[27] = at 0.00488 µM, OCI-C5x cells, without rucaparib
[28] = at 0.00488 µM, OCI-P5x cells, with rucaparib 20 µM, 100% = cells with rucaparib alone
[29] = at 0.00488 µM, OCI-P5x cells, without rucaparib
[30] = at 0.0195 µM, OCI-C5x cells, with rucaparib 10 µM, 100% = cells with rucaparib alone
[31] = at 0.0195 µM, OCI-C5x cells, without rucaparib
[32] = at 0.0195 µM, OCI-P5x cells, with rucaparib 20 µM, 100% = cells with rucaparib alone
[33] = at 0.0195 µM, OCI-P5x cells, without rucaparib
[34] = at 0.0781 µM, OCI-C5x cells, with rucaparib 10 µM, 100% = cells with rucaparib alone
[35] = at 0.0781 µM, OCI-C5x cells, without rucaparib
[36] = at 0.0781 µM, OCI-P5x cells, with rucaparib 20 µM, 100% = cells with rucaparib alone
[37] = at 0.0781 µM, OCI-P5x cells, without rucaparib
[38] = at 0.313 µM, OCI-C5x cells, with rucaparib 10 µM, 100% = cells with rucaparib alone
[39] = at 0.313 µM, OCI-C5x cells, without rucaparib
[40] = at 0.313 µM, OCI-P5x cells, with rucaparib 20 µM, 100% = cells with rucaparib alone
[41] = at 0.313 µM, OCI-P5x cells, without rucaparib
[42] = at 1.25 µM, OCI-C5x cells, with rucaparib 10 µM, 100% = cells with rucaparib alone
[43] = at 1.25 µM, OCI-C5x cells, without rucaparib
[44] = at 1.25 µM, OCI-P5x cells, with rucaparib 20 µM, 100% = cells with rucaparib alone
[45] = at 1.25 µM, OCI-P5x cells, without rucaparib
[46] = at 5 µM, OCI-C5x cells, with rucaparib 10 µM, 100% = cells with rucaparib alone
[47] = at 5 µM, OCI-C5x cells, without rucaparib
[48] = at 5 µM, OCI-P5x cells, with rucaparib 20 µM, 100% = cells with rucaparib alone
[49] = at 5 µM, OCI-P5x cells, without rucaparib

CS(=O)(=O)c1ccc(C(=O)Nc2ccc(Cl)c(-c3ccccn3)c2)c(Cl)c1
0.712 and 0.902: fold change [8, 13]
8790 and 6720: cell count [8, 14]
10200 and 7460: cell count [8, 15]
inactive: outcome [1] | outcome [2] | outcome [3] | outcome [4] | outcome [5] | outcome [6] | outcome [7] | fold change [8, 12] 0.865 and 0.901 | plate-normalised HSF1 focus index [9] 1.15 | z-score [10, 16] 0.265 and -0.383 | viability [11, 18] 124% | viability [11, 19] 125% | viability [11, 21] 106% | viability [11, 22] 126% | viability [11, 23] 125% | viability [11, 24] 103% | viability [11, 25] 102% | viability [11, 26] 125% | viability [11, 27] 124% | viability [11, 28] 106% | viability [11, 30] 115% | viability [11, 31] 117% | viability [11, 32] 107% | viability [11, 33] 102% | viability [11, 34] 123% | viability [11, 35] 116% | viability [11, 36] 106% | viability [11, 37] 103% | viability [11, 38] 125% | viability [11, 39] 127% | viability [11, 40] 108% | viability [11, 41] 104% | viability [11, 42] 133% | viability [11, 43] 116% | viability [11, 44] 108% | viability [11, 45] 104% | viability [11, 46] 158% | viability [11, 47] 149%
2.58: SSMD [9]
0.641 and 0.534: z-score [10, 17]
7240: cell count [9]
active: viability [11, 20] 92.5% | viability [11, 29] 97.6% | viability [11, 48] 97.4% | viability [11, 49] 99.8%

COc1cccc2c1C(=O)c1c(O)c3c(c(O)c1C2=O)C[C@@](O)(C(=O)CO)C[C@@H]3O[C@H]1C[C@H](N)[C@H](OC2CCCCO2)[C@H](C)O1 (some centres not stated)
active: AC50 [1] 417 nM and 332 nM | AC50 [2] 16.6 µM | AC50 [3] 2.95 µM and 833 nM | AC50 [4] 4.68 µM and 1.66 µM | AC50 [6] 2.95 µM and 2.35 µM | IC50 [7] 6.61 µM and 9.34 µM

Cc1ccc(CN2CCNCC2)cc1NC(=O)CNc1ccc(F)c(F)c1
inactive: outcome [1] | outcome [2] | outcome [3] | outcome [4] | outcome [6] | outcome [7]

COc1cc(Nc2ncc3c(n2)-c2ccc(Cl)cc2C(c2c(F)cccc2OC)=NC3)ccc1C(=O)O
2.08: SSMD [9]
inactive: outcome [2] | fold change [8, 12] 1.23 | plate-normalised HSF1 focus index [9] 1.13 | z-score [10, 16] -0.56 | viability [11, 19] 108% | viability [11, 20] 113% | viability [11, 21] 109% | viability [11, 22] 112% | viability [11, 23] 101% | viability [11, 24] 110% | viability [11, 25] 106% | viability [11, 26] 107% | viability [11, 28] 110% | viability [11, 29] 106% | viability [11, 31] 103% | viability [11, 32] 106%
1.04: fold change [8, 13]
6720: cell count [9]
active: AC50 [1] 148 nM | AC50 [3] 8.33 µM | AC50 [4] 93.4 nM | AC50 [6] 8.33 µM | IC50 [7] 3.72 µM | viability [11, 18] 94.6% | viability [11, 27] 98.7% | viability [11, 30] 94.4% | viability [11, 33] 99.3% | viability [11, 34] 75.5% | viability [11, 35] 70.5% | viability [11, 36] 91.7% | viability [11, 37] 70.7% | viability [11, 38] 74.5% | viability [11, 39] 82.5% | viability [11, 40] 87.4% | viability [11, 41] 63.8% | viability [11, 42] 76.8% | viability [11, 43] 77% | viability [11, 44] 82.8% | viability [11, 45] 56.7% | viability [11, 46] 42.9% | viability [11, 47] 34.9% | viability [11, 48] 78.6% | viability [11, 49] 39%
0.925: z-score [10, 17]
1510: cell count [8, 15]
1850: cell count [8, 14]
